# Several values for one entry are separate records, joined by “and”; a condition that tells them apart may be missing. Identical values can stand only once. Counter-ions that a name gives are not always drawn. Hit rate of the full screen: of about 5,800 compounds, about 620 (11%) showed activity. The sample as a whole holds a higher share of actives than the screen did. A number with no mark means an inactive call.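 Rule for the calls: active = score above a cut-off or among the top three wells of a plate; in these data no inactive exceeds 0.85.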
# Tested on: primary human hepatic stellate cells (donor 1)
# Test: scaled lipid accumulation score (0 = DMSO-like, 1 = nortriptyline-like); higher = stronger HSC inactivation (lipid re-accumulation), active = hit call of the paper
# Details: 48 h
# Protocol: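 Primary lipid accumulation screen in primary human hepatic stellate cell myofibroblasts (donor 1, passage 8) in 384-well plates. 100 nL of library compound was pin-transferred into 30 µL medium in duplicate, and cells were treated for 48 h. The 'Scaled' score combines distance from plate baseline, toxicity and reproducibility penalties, and is normalised to nortriptyline (positive) and DMSO (negative) controls on each plate. A hit is defined as scaled >0.85 or among the top 3 wells per plate.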
# [1] = library stock concentration: 3.33 mM
# [2] = library stock concentration: 10 mM
# [3] = library stock concentration: 80 uM
# [4] = library stock concentration: 400 uM
# [5] = library stock concentration: 2 mM
# [6] = library stock concentration: 1 mM
smiles,measurement,setting,value
CCCc1nc(C)c2c(=O)nc(-c3cc(S(=O)(=O)N4CCN(CC)CC4)ccc3OCC)[nH]n12 [Vardenafil HCl Trihydrate],scaled lipid accumulation score,[1],≤ 0
same,scaled lipid accumulation score,[2],0.473
CCCc1nc(C)c2c(=O)nc(-c3cc(S(=O)(=O)N4CCN(CC)CC4)ccc3OCC)[nH]n12,scaled lipid accumulation score,[2],≤ 0
COc1cc2ncnc(-n3nc(-c4ccccn4)nc3N)c2cc1OC,scaled lipid accumulation score,[3],≤ 0
same,scaled lipid accumulation score,[4],0.052
same,scaled lipid accumulation score,[5],0.101
same,scaled lipid accumulation score,[2],0.046
N[C@H]1C(O)O[C@H](CO)[C@@H](O)[C@@H]1O (stereo partly specified) [Glucosamine hydrochloride],scaled lipid accumulation score,library stock concentration: 9.3 mM,≤ -0.001
same,scaled lipid accumulation score,[2],0.034
"CCCCCC=CCC=CCC=CCC=CCCCCCC(=O)O [Adrenic acid (22:4, n-6)]",scaled lipid accumulation score,[6],≤ -0.01
CCN(CC)CCOc1ccc(C(=C(Cl)c2ccccc2)c2ccccc2)cc1.O=C(O)CC(O)(CC(=O)O)C(=O)O [Clomid],scaled lipid accumulation score,[2],0.963 (active)
CCN(CC)CCOCCOC(=O)C1(c2ccccc2)CCCC1 [Pentoxyverine Citrate],scaled lipid accumulation score,[1],≤ 0
same,scaled lipid accumulation score,[2],0.424
CCN(CC)CCOC(=O)c1ccc(N)cc1 [Procaine hydrochloride],scaled lipid accumulation score,,0.256
same,scaled lipid accumulation score,library stock concentration: 7.3 mM,≤ 0
same,scaled lipid accumulation score,[2],≤ 0
"CCN(CC)CCOc1ccc(/C(=C(/Cl)c2ccccc2)c2ccccc2)cc1.O=C(O)CC(O)(CC(=O)O)C(=O)O [Clomiphene citrate (Z,E)]",scaled lipid accumulation score,,0.946 (active)
COc1ccc(C(Cl)=C(c2ccc(OC)cc2)c2ccc(OC)cc2)cc1 [Chlorotrianisene],scaled lipid accumulation score,,≤ 0
same,scaled lipid accumulation score,library stock concentration: 5.3 mM,0.022
same,scaled lipid accumulation score,[2],≤ 0
CCN(CC)CCOC(=O)c1ccc(N)cc1 [Procaine HCl],scaled lipid accumulation score,[1],≤ 0
same,scaled lipid accumulation score,[2],≤ -0.001
CCN(CC)CCOc1ccc(C(=C(Cl)c2ccccc2)c2ccccc2)cc1 [Clomiphene citrate],scaled lipid accumulation score,library stock concentration: 4.9 mM,0.705
same,scaled lipid accumulation score,[2],≤ 0
CCN(CC)CCOCCOC(=O)C(CC)(CC)c1ccccc1.O=C(O)CC(O)(CC(=O)O)C(=O)O,scaled lipid accumulation score,[2],0.866 (active)
CCCC(C(=O)OCCN(CC)CC)(c1ccccc1)c1ccccc1 [SKF-525A hydrochloride],scaled lipid accumulation score,[2],0.355
CCCC(C(=O)OCCN(CC)CC)(c1ccccc1)c1ccccc1 [Proadifen hydrochloride],scaled lipid accumulation score,,0.228
same,scaled lipid accumulation score,library stock concentration: 5.1 mM,0.536
same,scaled lipid accumulation score,[2],0.511
CCN(CC)CCOCCOC(=O)C1(c2ccccc2)CCCC1 [Carbetapentane citrate],scaled lipid accumulation score,,0.595
same,scaled lipid accumulation score,[2],0.72 and 0.014 and 0.411
CCN(CC)CCOc1ccc(C(=C(Cl)c2ccccc2)c2ccccc2)cc1.O=C(O)CC(O)(CC(=O)O)C(=O)O [Clomifene citrate],scaled lipid accumulation score,[2],1.12 (active)
CCN(CC)CCOc1ccc(C(=C(Cl)c2ccccc2)c2ccccc2)cc1 [Clomifene citrate],scaled lipid accumulation score,[1],0.72
CC(C)[C@H]1c2ccc(F)cc2CC[C@@]1(CCN(C)CCCc1nc2ccccc2[nH]1)OC(=O)C1CC1 [NNC 55-0396 dihydrochloride],scaled lipid accumulation score,[2],0.432
CC(C)[C@H]1c2ccc(F)cc2CC[C@@]1(CCN(C)CCCc1nc2ccccc2[nH]1)OC(=O)C1CC1,scaled lipid accumulation score,[2],≤ -0.055
COc1ccc(-c2nc3cc(F)ccc3s2)cc1OC,scaled lipid accumulation score,[6],≤ 0
C=C1C[C@]23C[C@@]1(O)CC[C@H]2[C@@]12C=C[C@H](O)[C@@](C)(C(=O)O1)[C@H]2[C@@H]3C(=O)O [Gibberellic acid],scaled lipid accumulation score,,≤ 0
Cc1cc(I)ccc1Nc1c(C(=O)NOCC2CC2)cc(F)c(F)c1F,scaled lipid accumulation score,[2],≤ -0.001
CCc1cc2c(c(CC)n1)CCC(=O)N2Cc1ccc(-c2ccccc2-c2nn[nH]n2)cc1 [ZD 7155 hydrochloride],scaled lipid accumulation score,[2],0.009
CCCCCCCCCCCCCCC[C@@H](O)[C@H](CO)NC(=O)CCCCCCC [C8 Dihydroceramide],scaled lipid accumulation score,[6],≤ -0.021
CCN(CC)CCOC(=O)C(c1ccccc1)c1ccccc1 [Adiphenine HCl],scaled lipid accumulation score,[1],≤ 0
same,scaled lipid accumulation score,[2],≤ 0
CN(CCCOc1ccc(Cc2ccccc2)cc1)CCC(=O)O,scaled lipid accumulation score,[2],≤ 0
CCN(CC)CCOc1ccc(Cc2ccccc2)cc1.O=C(O)/C=C/C(=O)O [DPPE fumarate],scaled lipid accumulation score,[2],0.879 (active)
CCN(CC)CCOC(=O)C(c1ccccc1)c1ccccc1 [Adiphenine hydrochloride],scaled lipid accumulation score,,≤ 0
same,scaled lipid accumulation score,library stock concentration: 5.7 mM,0.005
same,scaled lipid accumulation score,[2],0.111
COc1ccc2c(c1)c(CC(=O)Nc1cccnc1)c(C)n2C(=O)c1ccc(Cl)cc1 [N-(3-pyridyl)-Indomethacin amide],scaled lipid accumulation score,[6],0.198
CCCc1ccc(C(=O)Oc2ccc(C#N)cc2)cc1,scaled lipid accumulation score,[2],0.011
CN(C)C(=O)CCSC(SCCC(=O)O)c1cccc(/C=C/c2ccc3ccc(Cl)cc3n2)c1 (stereo unspecified) [MK 571 (sodium salt)],scaled lipid accumulation score,[6],≤ 0
CCOc1cc(C(=O)Nc2ccc(Cl)c(-c3nc4ccccc4[nH]3)c2)cc(OCC)c1OCC,scaled lipid accumulation score,[2],0.438
CCOc1cc2ncc(C#N)c(Nc3ccc(OCc4ccccn4)c(Cl)c3)c2cc1NC(=O)/C=C/CN(C)C,scaled lipid accumulation score,[3],≤ 0
same,scaled lipid accumulation score,[4],≤ 0
same,scaled lipid accumulation score,[5],0.107
same,scaled lipid accumulation score,[2],0.02
CCOc1cc2ncc(C#N)c(Nc3ccc(F)c(Cl)c3)c2cc1NC(=O)C=CCN(C)C,scaled lipid accumulation score,[2],1.13 (active)
CCOc1cc2ncc(C#N)c(Nc3ccc(F)c(Cl)c3)c2cc1NC(=O)/C=C/CN(C)C,scaled lipid accumulation score,[3],0.071
same,scaled lipid accumulation score,[4],≤ -0.009
same,scaled lipid accumulation score,[5],0.269
CCOc1cc2ncc(C#N)c(Nc3ccc(F)c(Cl)c3)c2cc1NC(=O)C=CCN(C)C [Pelitinib (EKB-569)],scaled lipid accumulation score,[1],1.01 (active)
CCOc1cc2ncc(C#N)c(Nc3ccc(F)c(Cl)c3)c2cc1NC(=O)/C=C/CN(C)C [Pelitinib (EKB-569)],scaled lipid accumulation score,[2],0.498

# Source: the supplement of paper PMC9135407
